The record followed here is PubChem BioAssay (NCI).

About 83,000 compounds went through this panel and 20% of them were active in at least one assay; those are over-represented in the sample as a whole.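 Compound tested at a single concentration for 48 hours in 96-well plates; a percent growth value below 10 was scored as active.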 Values without a mark were called inactive. The source made the active and inactive calls.

This experiment deals with A549/ATCC NSCLC. The experiment in a line: NCI-60 one-dose screen, 48 h (100 = growth as untreated, 0 = no growth, -100 = all killed). To be noted: 10 µM. As to the method: Growth inhibition of the A549/ATCC human Non-Small Cell Lung tumor cell line is measured as a screen for anti-cancer activity. Cells are grown in 96 well plates and exposed to the test compound for 48 hours. Compounds are tested at a single concentration, which is 10^-5 M for most compounds. The reported endpoint is percent growth (GI% or GIPRCNT), where numbers from 0 - 100% represent growth inhibition, and numbers from -100% - 0 represent cell death. For example, a value of 40 represents 60% growth inhibition. A value of 0 means no net growth occurred over the course of the experiment. A value of -40 indicates 40% of cells at the beginning of the experiment died by the end of the experiment. A value of -100 means all cells are dead at the end of the experiment.
NCI-60 Human Tumor Cell Lines Screen was performed using the standard one-dose NCI protocol, which is described in more detail at https://dtp.cancer.gov/discovery_development/nci-60/default.htm.
Compounds with GIPRCNT values below 10 were considered active. Activity score was based on GIPRCNT using the following formula: […]
Score is 0 for GIPRCNT values of 100 or above, 50 for GIPRCNT values of 0, and 100 for GIPRCNT values of -100.
As for `O=C(NC([Se])=NC1CCCCC1)c1ccc2c(c1)OCO2`, the growth is 26.8%.

For `O=C(/C=C/c1cccc(Br)c1)c1nc2ccccc2n1Cc1ccc(Br)cc1`, the growth was 28%. As for `C[C@H]1[C@H](OC(=O)CCC(=O)N(CCCc2cn(-c3ccc(C#N)cc3)nn2)CCNc2ccnc3cc(Cl)ccc23)O[C@@H]2OC3(C)CC[C@H]4[C@H](C)CC[C@@H]1[C@@]24OO3`, the figure is 51.5%; as for `O=C(NCCCCC(c1ccc(F)cc1)c1ccc(F)cc1)Nc1ccc([N+](=O)[O-])c(C(F)(F)F)c1`, 6% (active). As for `C=CC[Se]C(=O)c1cncc(C(=O)[Se]CC=C)c1`, the figure is 7.53% (active); as for `N#C[Se]CC(=O)Nc1cccc(C(F)(F)F)c1`, -50.4% (active). As for `CC[C@]12C=CCN3CC[C@@]4(c5ccc(OC)cc5N(C)[C@H]4[C@@](O)(C(=O)OC)[C@@H]1OC(=O)CCC[P+](c1ccc(C)cc1)(c1ccc(C)cc1)c1ccc(C)cc1)[C@@H]32`, the figure is -90.3% (active).

As to `COc1cc2cc(C(=O)N3C[C@@H](CCl)c4c3cc(OC(=O)N3CCN(C)[C@@H]5CSSC[C@@H]53)c3ccccc43)[nH]c2c(OC)c1OC`, the growth is 7.2% (active). As for `O=C(/C=C/c1ccc(Cl)cc1)c1nc2ccccc2n1Cc1ccc(F)cc1`, the figure is 44.7%; as for `CC1=C(CCC=O)C2=C(C)C3(CC3)[C@@](C)(O)C(=O)C2=C1`, -2.03% (active); as for `COc1cc(OC)c(/C=C/C(=O)c2nc3ccccc3n2Cc2ccc(F)cc2)c(OC)c1`, 88.6%. As for `COc1ccc2cc([C@H](C)C(=O)[Se]CCC#N)ccc2c1`, the figure is -64.9% (active); as for `C#CC[Se]C(=O)c1ccc(C(=O)[Se]CC#C)s1`, 31.1%; as for `O=C(/C=C/c1ccccc1)c1nc2ccccc2n1Cc1ccc(F)cc1`, 24.8%. In the case of `C#CCCCN(CCNc1ccnc2cc(Cl)ccc12)C(=O)CCC(=O)O[C@@H]1O[C@@H]2OC3(C)CC[C@H]4[C@H](C)CC[C@@H]([C@H]1C)[C@@]24OO3`, the growth was 40.8%. As for `O=C(/C=C/c1ccc(Cl)cc1Cl)c1nc2ccccc2n1Cc1ccc(F)cc1`, the figure is 66.5%; as for `C[C@H]1[C@H](OC(=O)CCC(=O)Nc2cnccn2)O[C@@H]2OC3(C)CC[C@H]4[C@H](C)CC[C@@H]1[C@@]24OO3`, 62.6%; as for `COP(=O)(CC(F)(F)C(F)(F)F)OC`, 87.4%. As to `O=C(/C=C/c1ccc(F)cc1)c1nc2ccccc2n1Cc1ccc(Br)cc1`, the growth is 1.63% (active). `O=C(NC([Se])=NC1CCCCC1)c1ccccc1`: the growth is 21.1%. With `O=C(/C=C/c1ccco1)c1nc2ccccc2n1Cc1ccc(F)cc1`, the growth is 62.2%. As for `CC(=O)Oc1ccccc1C(=O)[Se]C(=NC(C)C)NC(C)C`, the figure is -3.31% (active); as for `C[C@H]1[C@H](OC(=O)CCC(=O)N(CCCc2cn(-c3ccc(CN4CCOCC4)cc3)nn2)CCNc2ccnc3cc(Cl)ccc23)O[C@@H]2OC3(C)CC[C@H]4[C@H](C)CC[C@@H]1[C@@]24OO3`, 36%; as for `COC(=O)CCn1c(-c2ccc(-n3cc(-c4ccc(O[C@H]5O[C@@H]6OC7(C)CC[C@H]8[C@H](C)CC[C@@H]([C@H]5C)[C@@]68OO7)cc4)nn3)cc2)nc2ccccc21`, 30.9%. In the case of `CC12OOC(C)(OO1)C2CCC(=O)NCCNc1ccnc2cc(Cl)ccc12` (stereo not given), the growth was 119%. As for `CC12CCC3(CCC(=O)NCCCNc4ccnc5cc(Cl)ccc45)[C@@](C)(OO[C@]3(C)O1)O2`, the figure is 25.3%. As to `COc1ccc(/C=C/C(=O)c2nc3ccccc3n2Cc2ccc(Br)cc2)cc1`, the growth was 74.6%.

Turning to `O=C(/C=C/c1ccco1)c1nc2ccccc2n1Cc1ccc(Br)cc1`, the growth is 47.3%. Turning to `CC(=C\C(=O)Oc1ccc2c3c1OC1C(O)CCC4(O)C(C2)N(CC2CCC2)CCC314)/C=C1\CCCc2ccccc21` (stereo not given), the growth was 48.9%.

For `CC(C)C[C@H](NC(=O)CNC(=O)C[C@H]1O[C@@H]2OC3(C)CC[C@H]4[C@H](C)CC[C@@H]([C@H]1C)[C@@]24OO3)B(O)O`, the growth was 32.7%.

As to `CCOP(=O)(CC(F)(F)C(F)(F)F)OCC`, the growth is 76.2%. As for `COc1cc2cc(C(=O)N3C[C@@H](CCl)c4c3cc(OC(=O)N3CCN(C)[C@@H]5CSSC[C@H]53)c3ccccc43)[nH]c2c(OC)c1OC`, the figure is -58.4% (active).

Regarding `COc1cc2cc(C(=O)N3C[C@@H](CCl)c4c3cc(OC(=O)N3CCN(C(=O)CCC(=O)N5CCN(C)CC5)[C@@H]5CSSC[C@@H]53)c3ccccc43)[nH]c2c(OC)c1OC`, the growth was -59.7% (active). As for `O=C(/C=C/c1ccccc1Cl)c1nc2ccccc2n1Cc1ccc(F)cc1`, the figure is -44.3% (active).

On to `COc1ccc(OC)c(/C=C/C(=O)c2nc3ccccc3n2Cc2ccc(F)cc2)c1`, for which the growth was 8.34% (active). As for `COc1cc(OC)c(S(=O)(=O)N(CCCl)CCCl)cc1C(=O)/C=C/c1cc(OC)c(OC)c(OC)c1`, the figure is 3.9% (active).

On to `CC(=O)Oc1ccccc1C(=O)NC([Se])=NC1CCCCC1`, for which the growth is 20.4%.

For the molecule `O=C([Se]C1C=CCCC1)c1ccc(C(=O)[Se]C2C=CCCC2)s1` (stereo not given), the growth is -7.22% (active). As for `O=C(/C=C/c1ccccc1)c1nc2ccccc2n1Cc1ccc(Br)cc1`, the figure is -3% (active); as for `CC[C@@]12CC(C(=O)OC)=C3Nc4cc5c(cc4[C@@]34CCN(C[C@H]3O[C@H]31)[C@@H]24)[C@@H]1[C@H](O5)[C@@H](O)[C@@]2(CC)CC(C(=O)OC)=C3Nc4cc(OC)ccc4[C@@]34CCN1[C@@H]24`, 25.7%.
